Compounds with a hit are over-represented: about 32% of the library has one in this group of screens.
CYP2C19 inh: human CYP2C19 inhibition. inhibition, % at 5 µM. CYP2C19 Supersomes, luciferin-H EGE luminescence, 30 min. P33261. AID 778. 21% of 96,000 active;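 active = CYP2C19 inhibition above a set limit at 5 µM in the primary screen, cut at about 50% in these data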
Target sequence (P33261 whole entry, looked up): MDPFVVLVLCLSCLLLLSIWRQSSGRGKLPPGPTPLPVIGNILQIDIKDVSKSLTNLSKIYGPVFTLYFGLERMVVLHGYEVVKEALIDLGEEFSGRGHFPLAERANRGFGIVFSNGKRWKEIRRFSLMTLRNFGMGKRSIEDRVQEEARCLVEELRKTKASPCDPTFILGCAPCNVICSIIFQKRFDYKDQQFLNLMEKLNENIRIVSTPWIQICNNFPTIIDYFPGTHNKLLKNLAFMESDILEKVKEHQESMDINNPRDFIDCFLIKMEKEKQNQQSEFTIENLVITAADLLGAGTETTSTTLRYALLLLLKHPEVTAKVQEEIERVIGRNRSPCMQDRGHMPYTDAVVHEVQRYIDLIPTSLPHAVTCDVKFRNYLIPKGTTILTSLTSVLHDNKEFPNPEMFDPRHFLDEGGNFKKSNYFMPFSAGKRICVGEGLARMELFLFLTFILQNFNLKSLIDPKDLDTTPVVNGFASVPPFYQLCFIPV
CYP2C9 activ: activators of human CYP2C9; P11712; recombinant CYP2C9, luciferin-H conversion, luminescence; stronger effect = higher value; factor 1 = untreated enzyme, 0 = blocked; activation factor at 5 µM; 1.4% of 96,000 active; AID 1024;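 active = activation factor of 2 or more for CYP2C9 at a 5 µM dose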
CYP2C19 act: increases human CYP2C19 enzyme activity | recombinant CYP2C19, luciferin-H EGE luminescence; stronger effect = higher value; 0 = fully inhibited enzyme, 1 = untreated enzyme | 96,000 tested, under 10 active | activation factor at 5 µM | P33261 | AID 1025;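 active = activation factor of at least 2 at 5 µM in the primary screen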
PostGolgi yeast: growth inhibition of a yeast mutant, post-Golgi transport screen; post-Golgi transport phenotypic cell assay; inhibition, % at 10 µM; 0.9% of 98,000 active;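 also: yeast cells grown in 1536-well plates; yeast grown about 18 h at 30C before absorbance read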
PostGolgi ctrl: growth of the yeast control strain, post-Golgi counter-screen; efflux-deficient yeast background strain, growth absorbance A615, 16 h; inhibition, % at 10 µM; 5% of 98,000 active
CYP2C9 inh: human CYP2C9 inhibition; 20% of 96,000 active; P11712; CYP2C9 Supersomes, luciferin-H conversion, luminescence; inhibition, % at 5 µM; AID 777;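 active = blocking of liver enzyme CYP2C9 beyond about 50% at 5 µM, limit read from the data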
Of the large screens only hits and unclear results are named; the others gave an inactive call; ! = not confirmed by another sample. Rule as the data show it, unless noted: active = inhibition above about 30%; inactive = the rest.

Cc1cc(C(=O)CNCc2ccco2)c(C)n1-c1ccc(F)cc1	CYP2C19 inh 51.1
Cc1cc(C)nc(SCc2nnc(SCc3ccccc3Cl)o2)n1	CYP2C19 inh 78
COCC(C)NC(=O)CSc1nc(-c2ccccc2)c(-c2ccccc2)o1 (stereo not given)	CYP2C19 inh 59
Cc1cc(=O)[nH]c(SCc2cc(=O)n3nc(C)sc3n2)n1	none
CCC(C)NC(=O)c1ccccc1NC(=O)CN1C(=O)c2ccccc2S1(=O)=O (stereo not given)	CYP2C9 inh 85
Cc1ccc(-n2ncc3c(NCCCn4ccnc4)ncnc32)c(C)c1	CYP2C19 inh 73, CYP2C9 inh 80 (no result: PostGolgi yeast, PostGolgi ctrl)
CCOC(=O)C1CCN(C(=O)CSCCSCC(=O)N2CCC(C(=O)OCC)CC2)CC1	CYP2C19 inh 73
COc1ccc2c(c1)C(c1ccc([N+](=O)[O-])cc1)=NNC(c1ccco1)=N2	none
O=C(CSc1nnc2c(Cl)cc(Cl)cn12)NC1CCS(=O)(=O)C1 (stereo not given)	none
CC1(C)Oc2ccc3ccc(=O)oc3c2/C(=C/NCCN/C=C2\C(=O)C(C)(C)Oc3ccc4ccc(=O)oc4c32)C1=O	none
Cc1nn(C(=O)c2cccc([N+](=O)[O-])c2)c(C)c1Sc1ccccc1	none
Cc1ccc(NC(=O)c2c(C(F)(F)F)nn(C)c2Cl)cc1C	none (no result: CYP2C19 inh, CYP2C9 activ, CYP2C19 act, CYP2C9 inh)
COc1cccc(NC(=O)CSCC(=O)Nc2ccccc2)c1	CYP2C19 inh 60.1, CYP2C9 inh 77.8
O=C(Nc1cccc(NC(=O)c2ccco2)c1)c1ccc2c(c1)OCO2	CYP2C19 inh 50
Cc1csc(NC(=O)CSc2nnc(-c3cccs3)n2C)n1	CYP2C19 inh 51.7
O=C(NC1CCCC1)C1CCCN(S(=O)(=O)c2ccc(-n3cnnn3)cc2)C1 (stereo not given)	none
COC(=O)C1=C(N)Oc2cc(C)n(CC3CCCO3)c(=O)c2C1c1ccc(Cl)c(Cl)c1 (stereo not given)	CYP2C19 inh 72, CYP2C9 inh 81
Cc1ccc(S(=O)(=O)c2c(C)cc(C)nc2Cl)cc1	CYP2C19 inh 94
Cc1ccc(C)c(S(=O)(=O)Nc2ccc(O)cc2)c1	CYP2C19 inh 72
Cc1ccc(C)c(S(=O)(=O)NC(C)C(=O)Nc2ccc(-c3nc4ccccc4s3)cc2)c1 (stereo not given)	PostGolgi ctrl 33
O=C(COc1ccc(S(=O)(=O)N2CCCC2)cc1Cl)NCc1ccco1	CYP2C9 inh 85
Cc1cc(NCCOCCO)n2ncc(-c3ccc(Cl)cc3)c2n1	none
O=C(Nc1nc(-c2ccncc2)cs1)c1ccco1	CYP2C19 inh 97.2, CYP2C9 inh 75.7
COc1ccc(C2SCCN2S(=O)(=O)c2ccc(NC(C)=O)cc2)cc1 (stereo not given)	CYP2C19 inh 55
CCOC(=O)C12CNC(=O)C(C(=O)OCC)(CNC1=O)C2	none
Cc1ccc(S(=O)(=O)c2c(C)nn(C(C)(C)C)c2OC(=O)C(C)(C)C)cc1	none
Cn1nc(-c2ccc(OCC(=O)Nc3ccccc3)cc2)c2ccccc2c1=O	CYP2C19 inh 81, CYP2C9 inh 68
COc1ccccc1NS(=O)(=O)CC12CCC(CC1=O)C2(C)C (stereo not given)	CYP2C19 inh 77
COc1ccc(CNC(=O)C(c2ccncc2)N(C(=O)Cc2cccs2)c2cccc(C)c2)cc1 (stereo not given)	CYP2C19 inh 70
COc1cccc(CN2C(=O)CCC2(C)C(=O)NC2CCCC2)c1 (stereo not given)	none
COc1cnn(-c2ccc(C)cc2)c(=O)c1SCc1ccccc1	none
COCCN1C=C(C(=O)OC)C(c2cc(Br)c(OC)c(OC)c2)C(C(=O)OC)=C1	CYP2C9 inh 91.3
O=S(=O)(c1ccccc1)N1CCN(c2ncccn2)CC1	CYP2C9 inh 62
CC(C)OC(=O)CSc1nnc(-c2ccccn2)n1-c1ccccc1	none
Cc1nn(-c2ccccc2)c2[nH]c(=O)c(CNCc3ccc4c(c3)OCO4)cc12	none
CCOC(=O)C1=C(C)N=C2SCCC(=O)N2[C@@H]1/C=C/c1ccccc1	none
CCOC(=O)c1c(NC(=O)/C=C/c2ccc3c(c2)OCO3)sc(C)c1CC	none
O=P(CCN1CCCCC1)(c1ccccc1)c1ccccc1	none
O=C(CN1CCC(NC(=O)Nc2ccccc2-c2ccccc2)CC1)NCc1ccco1	CYP2C9 inh 58
O=C1CN(c2ccccc2F)C(=O)CN1c1ccccc1F	PostGolgi ctrl 37.0
CCCOc1ccc(N2C(=O)CC(N3CCN(c4ccccc4OC)CC3)C2=O)cc1 (stereo not given)	none
CCc1nc(NCc2cccnc2)c2oc3ccccc3c2n1	CYP2C19 inh 92, CYP2C9 inh 58
CCNCc1cc(OCC)c(OCC(=O)NCCc2ccccc2)cc1Cl	CYP2C19 inh 88
Cc1cc(NS(=O)(=O)Cc2ccccc2)cc(C)c1OCC(=O)N1CCOCC1	none
COc1ccccc1N(O)C1CC(=O)N(c2ccc(Br)cc2)C1=O (stereo not given)	none
CCCn1c(=O)c(C(=O)Nc2cnccn2)c(O)c2ccccc21	none (no result: PostGolgi yeast, PostGolgi ctrl)
COc1ccccc1-n1cnc2cc(NS(=O)(=O)c3ccc(Br)cc3)ccc21	CYP2C19 inh 98, CYP2C9 inh 99
O=C(CN1C(=O)c2ccccc2C1=O)Nc1ccccc1C(=O)NC1CCCCC1	CYP2C9 inh 65
Cc1ccc(NC(=O)C2CCCN(S(=O)(=O)c3ccc4c(c3)oc(=O)n4C)C2)nc1 (stereo not given)	none
C=CCn1c(=O)c2ccccc2n2c(SCC(N)=O)nnc12	none
COCCn1c(SCC(=O)OC(C)C)nnc1-c1ccccc1	none
COc1ccccc1CNC(=O)Nc1cccs1	CYP2C19 inh 88
CCn1c(SCC(=O)Nc2nc(C)cs2)nnc1-c1ccco1	none
COC(=O)CN1C(=O)C(O)(CC(=O)c2ccc(C)cc2)c2ccccc21 (stereo not given)	CYP2C19 inh 62
O=C(COC(=O)Cc1ccsc1)NCC12CC3CC(CC(C3)C1)C2	CYP2C19 inh 59
CCOC(=O)C1CCCN(S(=O)(=O)c2cc(Br)cc3c2N(C(=O)C2CC2)CC3)C1 (stereo not given)	CYP2C9 activ 2.9
Cc1nc(SCc2ccc(Br)cc2)[nH]c(=O)c1C	none
CCOc1ccc(CCNC(=O)CCN2C(=O)COc3ccccc32)cc1OCC	none
CSCCC1C(C#N)=C(N)Oc2n[nH]c(-c3cccs3)c21 (stereo not given)	CYP2C9 inh 55.2
CC1CC(N(C(=O)c2ccc(Cl)cc2)c2ccccc2)c2ccccc2N1C(=O)c1ccco1 (stereo not given)	CYP2C19 inh 91, CYP2C9 inh 97
